V-ATPase pH: yeast V-ATPase proton transport regulation by pHLuorin; S. cerevisiae, pHLuorin cytosolic pH fluorescence; 350,000 compounds, 0.37% hits; response, % at 10 µM; in the data active = response mostly above about 7.3%, no sharp cut-off; inactive = mostly below about 5.4%; note: actives read high
NR1D1 modulator: modulates human Rev-erb alpha binding to DNA. 370,000 compounds, 0.79% hits. activity, % at 10 µM. Rev-erbα–FITC-DNA binding, fluorescence polarization, 90 min. P20393;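 active = activity above about 14%, limit read from the data; passing the limit was not always enough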
Target sequence (P20393 whole entry, looked up): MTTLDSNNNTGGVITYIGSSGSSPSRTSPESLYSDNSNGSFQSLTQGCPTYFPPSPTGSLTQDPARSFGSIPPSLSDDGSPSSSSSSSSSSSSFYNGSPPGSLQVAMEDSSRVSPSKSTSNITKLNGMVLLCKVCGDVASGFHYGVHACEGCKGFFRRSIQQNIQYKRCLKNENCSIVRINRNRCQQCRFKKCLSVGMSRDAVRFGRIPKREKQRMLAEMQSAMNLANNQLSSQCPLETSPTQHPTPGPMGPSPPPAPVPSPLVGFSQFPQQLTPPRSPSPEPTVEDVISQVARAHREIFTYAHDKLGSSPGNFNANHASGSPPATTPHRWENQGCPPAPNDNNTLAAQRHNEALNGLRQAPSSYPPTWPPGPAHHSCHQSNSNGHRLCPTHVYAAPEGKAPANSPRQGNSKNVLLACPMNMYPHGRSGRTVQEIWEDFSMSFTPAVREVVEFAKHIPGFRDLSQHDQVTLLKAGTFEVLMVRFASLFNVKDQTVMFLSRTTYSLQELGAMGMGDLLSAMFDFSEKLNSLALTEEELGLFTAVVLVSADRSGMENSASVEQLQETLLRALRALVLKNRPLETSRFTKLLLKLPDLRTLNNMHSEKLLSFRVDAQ
GC-B act: GC-B (human) receptor activation; P20594; HEK293-GC-B cells, CNP EC30, cGMP TR-FRET; 0% at EC30 CNP, 100% saturating CNP; activation, % at 10 µM; 370,000 compounds, 0.11% hits;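 active = activation at 10 µM reaching about 35% in either raw or pattern-adjusted values, limit read from the data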
PG9 binder: PG9 antibody binding by small molecule; TR-FRET gp120-PG9 antibody binding; inhibition, % at 6.7 µM; 360,000 compounds, 0.43% hits; AID 624416; in the data active = inhibition above about 8.5%
NPR1 activator: GC-A (human) enzyme activation; P16066; HEK293 GC-A cells, cGMP TR-FRET, EC30 ANP; 0% at EC30 ANP, 100% saturating ANP; activation, % at 10 µM; 370,000 compounds, 0.14% hits; in the data active = activation above about 40%
PG9 bind confirm: confirmation of small molecules binding HIV-1 gp120 antibody PG9; TR-FRET PG9 antibody binding, biochemical; inhibition, % at 6.7 µM; AID 651571; shares compounds with PG9 binder; 1,500 compounds, 90% hits; in the data active = inhibition above about 9%
PGV04 Ab binding: counter-screen for PG9 binders: binding control antibody PGV04 | shares compounds with PG9 binder | TR-FRET PGV04 antibody-gp120 binding, biochemical | inhibition, % at 6.7 µM | 1,500 compounds, 95% hits | AID 651604; in the data active = inhibition above about 9.5%
PG9 binder DR: PG9 antibody binding, dose response; shares compounds with PG9 binder; TR-FRET PG9 antibody-gp120 binding inhibition; IC50, µM; 95 tested, under 10 active; AID 651848; in the data active = IC50 below about 10 µM
PGV04 DR counter: PGV04 binding, dose response counter-screen; shares compounds with PG9 binder; TR-FRET binding to control antibody PGV04; IC50, µM; 95 compounds, 20% hits; AID 651937
PG126 binding DR: PG126 binding, dose response counter-screen; shares compounds with PG9 binder; IC50, µM; TR-FRET binding to antibody PG126, counterscreen; 95 compounds, 20% hits; AID 651939
A number is an active result. This is a sample that favours compounds with a hit; in the whole collection about 1.6% have one here. Cut-off read from the data, not from the text of the source, unless noted: active = IC50 below about 9 µM; inactive = the rest.

CCCN1C(=O)C2(C(C(=O)c3ccc(C)o3)=C(O)C(=O)N2CCCOC)c2ccccc21 (stereo unspecified) was read as V-ATPase pH inactive, NR1D1 modulator inactive, GC-B act inactive, PG9 binder 9.2, NPR1 activator inactive, PG9 bind confirm 18 and PGV04 Ab binding 22.
For COc1ccc(CCNC(=O)c2c([S-])n(-c3ccc(C)cc3)c3cccc[n+]23)cc1 the results were V-ATPase pH inactive, NR1D1 modulator inactive, GC-B act inactive, PG9 binder inactive and NPR1 activator inactive.
`C=CCN1C(=O)[C@@H](CC(=O)N2CCN(C(=O)C3CC3)CC2)[C@]2(C(=O)OC)CCCCC=C12` gave NR1D1 modulator inactive, GC-B act inactive and NPR1 activator inactive.
Screening CCc1ccccc1NS(=O)(=O)c1ccc2[nH]cc(C(=O)NC3CCCC3)c(=O)c2c1 returned V-ATPase pH inactive, NR1D1 modulator inactive, GC-B act inactive, PG9 binder 12, NPR1 activator inactive, PG9 bind confirm 19 and PGV04 Ab binding 20.
For O=C(CSc1nc2ccccc2c(=O)n1Cc1ccc(F)cc1)NCc1cccs1 the results were V-ATPase pH inactive, NR1D1 modulator inactive, GC-B act inactive, PG9 binder 16, NPR1 activator inactive, PG9 bind confirm 16 and PGV04 Ab binding 33.
CCOCCCNC(=O)/C(C#N)=C/c1cc(OC)c(O)c([N+](=O)[O-])c1 was read as V-ATPase pH inactive, NR1D1 modulator inactive, GC-B act inactive, PG9 binder inactive and NPR1 activator inactive.
Cc1sc2ncnc(N3CCC(C(=O)Nc4ccccc4C(C)(C)C)CC3)c2c1C was read as V-ATPase pH inactive, NR1D1 modulator inactive, GC-B act inactive, PG9 binder 13, NPR1 activator inactive, PG9 bind confirm 17 and PGV04 Ab binding 21.
Screening CC(=O)Nc1ccc(-c2csc(NC(=O)C3CSC4(C)CCC(=O)N34)n2)cc1 (stereo unspecified) returned V-ATPase pH inactive, NR1D1 modulator inactive, GC-B act inactive, PG9 binder inactive and NPR1 activator inactive.
For Cc1ccc(C(=O)C2=C(O)C(=O)N(Cc3cccnc3)C2c2ccc(Cl)cc2)o1 (stereo unspecified) the results were V-ATPase pH inactive, NR1D1 modulator inactive, GC-B act inactive, PG9 binder 19, NPR1 activator inactive, PG9 bind confirm 27 and PGV04 Ab binding 36.
Screening COc1ccc2c(C)cc(=S)[nH]c2c1 returned V-ATPase pH inactive, NR1D1 modulator inactive, GC-B act inactive, PG9 binder 19, NPR1 activator inactive, PG9 bind confirm 8.6 and PGV04 Ab binding 9.5.
C#C[C@]1(O)CCC2C3CCc4cc(O)ccc4C3CC[C@@]21C (stereo partly specified) was read as NR1D1 modulator inactive.
Screening Cc1ccc2nc(SCC(=O)NCc3ccco3)c(C)cc2c1 returned V-ATPase pH inactive, NR1D1 modulator inactive, GC-B act inactive, PG9 binder inactive and NPR1 activator inactive.
Screening Cn1ccc2c(N3c4ccccc4CCc4ccccc43)cc3c(c21)C1CCC3O1 (stereo unspecified) returned NR1D1 modulator inactive, GC-B act inactive, PG9 binder 19, NPR1 activator inactive, PG9 bind confirm inactive and PGV04 Ab binding inactive.
`Cc1cc(SCCC(=O)O)nc2c(C)cccc12` gave V-ATPase pH inactive, NR1D1 modulator inactive, GC-B act inactive, PG9 binder 11, NPR1 activator inactive, PG9 bind confirm 14 and PGV04 Ab binding 18.
N#Cc1c(SC(C(=O)O)c2ccccc2)nc2c(c1-c1cccs1)CCCC2 (stereo unspecified) was read as V-ATPase pH inactive, NR1D1 modulator inactive, GC-B act inactive, PG9 binder 20, NPR1 activator inactive, PG9 bind confirm 32 and PGV04 Ab binding 44.
Screening C=CCN1C=C/C(=C\C=C(C#N)C#N)c2ccccc21 returned V-ATPase pH inactive, NR1D1 modulator inactive, GC-B act inactive, PG9 binder inactive and NPR1 activator inactive.
`COC(=O)[C@]12C[C@H](CC(=O)NCCCCc3ccccc3)C(=O)N(CCc3ccc(OC)c(OC)c3)C1=C[C@H](C(C)(C)C)O[C@@H]2C` gave NR1D1 modulator inactive, GC-B act inactive and NPR1 activator inactive.
`COc1cc(CN(C2CCCCC2C)S(=O)(=O)c2ccc(S(=O)(=O)NC3CC3)cc2)cc(OC)c1OC` (stereo unspecified) gave V-ATPase pH inactive, NR1D1 modulator inactive, GC-B act inactive, PG9 binder 11, NPR1 activator inactive, PG9 bind confirm inactive, PGV04 Ab binding inactive, PG9 binder DR inactive, PGV04 DR counter inactive and PG126 binding DR inactive.
Screening Cn1cc(-c2nc3ccccc3[nH]2)c2ccccc21 returned V-ATPase pH inactive, NR1D1 modulator inactive, GC-B act inactive, PG9 binder inactive and NPR1 activator inactive.
CCN(CC)CCN1C(=O)C(=O)/C(=C(/O)c2cccc(OC)c2)C1c1ccccn1 (stereo unspecified) was read as V-ATPase pH inactive, NR1D1 modulator inactive, GC-B act inactive, PG9 binder inactive and NPR1 activator inactive.
`CN(c1ccc(C(=O)COC(=O)C2CC2)cc1)S(C)(=O)=O` gave V-ATPase pH inactive, NR1D1 modulator inactive, GC-B act inactive, PG9 binder 14, NPR1 activator inactive, PG9 bind confirm 18 and PGV04 Ab binding 20.
For OC[C@H]1O[C@H](O[C@]2(CCl)O[C@H](CCl)[C@@H](O)[C@@H]2O)[C@H](O)[C@@H](O)[C@H]1Cl the results were NR1D1 modulator inactive.
Screening CCOc1cc(C(=O)OCC(=O)Nc2cc(C)on2)ccc1OCC(C)C returned V-ATPase pH inactive, NR1D1 modulator inactive, GC-B act inactive, PG9 binder inactive and NPR1 activator inactive.
For Cc1cc(C)c2nc(-c3ccccn3)cc(C(=O)NCCc3ccc(S(N)(=O)=O)cc3)c2c1 the results were V-ATPase pH inactive, NR1D1 modulator inactive, GC-B act inactive, PG9 binder 30, NPR1 activator inactive, PG9 bind confirm 23 and PGV04 Ab binding 40.

Compound activity (PubChem BioAssay)
